“And” between values parts separate entries of the source, which are not always exact repeats. Identical values can stand only once. The source made the active and inactive calls.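 The calls were made as follows, unless noted: active = thallium flux through the channel raised or lowered by more than 3 SD from vehicle-only wells, actives on both sides; inactive = the rest.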
Tests used:
[1] = stimulators of nuclear beta-catenin in C2C12, primary screen, imaging, WNT3A-conditioned medium, mouse C2C12, NPC library (AID 1117326; in the data active = nuclear beta-catenin stimulation mostly above about 4.2%, no sharp cut-off; inactive = mostly below about 10%); settings: stronger effect = higher value
[2] = stimulators of insulin release from INS-1E, primary screen, cell-based, 5 mM glucose, NPC library (AID 1117329;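 active = compound raises insulin release from rat beta cells at 5 mM glucose, no numeric limit stated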); settings: rat INS-1E insulin secretion, at 10 µM, stronger effect = higher value
[3] = growth inhibition of GSK3B-pretreated HCT116 cells – cell-based, CellTiter-Glo, 0.2 to 20 µM (AID 1117336;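 active = compounds lowering colon cancer cell viability after pretreatment blocking the GSK3B kinase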); settings: HCT116 viability after GSK3B inhibitor, at 20 µM, stronger effect = higher value
[4] = inhibition of endothelial tube formation, primary screen, imaging, VEGF stimulated, CD31 staining, tube area, NPC library (AID 1117340;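 active = compound that reduces growth-factor-driven endothelial tube area in a mixed cell culture, no cutoff stated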); settings: VEGF-stimulated ADSC/ECFC co-culture, at 10 µM, stronger effect = higher value
[5] = glucagon-like peptide 1 release enhancers, primary assay, NCI-H716 cell line, NPC library (AID 1117341;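 active = compound raises GLP1 secretion from the human gut endocrine cells, with no numeric limit stated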); settings: NCI-H716 cells, at 10 µM, stronger effect = higher value
[6] = HCT116 colon cancer cell growth inhibition, primary screen, CellTiter-Glo luminescence, NPC library (AID 1117342;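 active = compounds that lower survival of HCT116 colon cancer cells in the luminescence readout, no numeric limit stated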); settings: at 20 µM (top of the series)
[7] = CellTiter-Glo luminescent readout of SW480 viability loss, NPC library primary (AID 1117343;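 active = compounds that lower viability of the colon cancer cells in the luminescence readout, with no numeric limit stated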); settings: CellTiter-Glo luminescence; at 20 µM (top of the series)
[8] = decreased DLD-1 cellular survival, CellTiter-Glo luminescent readout, NPC compound collection, primary HTS (AID 1117346;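 active = compounds that lower survival of DLD-1 colon cancer cells in the luminescence readout, no cutoff given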); settings: DLD-1 viability, CellTiter-Glo luminescence; at 20 µM (top of the series)
[9] = target: 6-phosphogluconate dehydrogenase, decarboxylating (Homo sapiens) (UniProt P52209); assay: 6PGD enzyme inhibitors, primary screen, biochemical, human, recombinant enzyme, NADPH absorbance (AID 1159550;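 active = at least 20% inhibition of 6-phosphogluconate dehydrogenase activity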); settings: recombinant 6PGD, NADPH absorbance 341 nm; at 10 µM; stronger effect = higher value
Chain of 6-phosphogluconate dehydrogenase, decarboxylating (Homo sapiens) (P52209 whole entry, looked up): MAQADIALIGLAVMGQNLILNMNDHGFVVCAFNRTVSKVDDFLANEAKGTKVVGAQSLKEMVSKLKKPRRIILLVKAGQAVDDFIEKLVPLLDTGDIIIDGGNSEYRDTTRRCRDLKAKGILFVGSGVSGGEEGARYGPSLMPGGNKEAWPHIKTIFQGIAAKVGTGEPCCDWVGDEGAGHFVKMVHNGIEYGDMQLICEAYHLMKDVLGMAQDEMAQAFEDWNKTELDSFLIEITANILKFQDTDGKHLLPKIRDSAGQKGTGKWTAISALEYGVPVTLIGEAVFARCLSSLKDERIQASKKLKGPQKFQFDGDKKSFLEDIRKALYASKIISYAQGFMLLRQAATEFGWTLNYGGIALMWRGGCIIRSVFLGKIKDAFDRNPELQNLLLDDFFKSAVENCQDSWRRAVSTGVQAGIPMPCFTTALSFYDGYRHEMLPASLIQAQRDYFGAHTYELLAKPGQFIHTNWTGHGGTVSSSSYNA

[10] = differential killing of epithelial or mesenchymal cells, primary screen, imaging, PC-3E GFP, TEM4-18 mCherry, co-culture (AID 1345086;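 active = compounds killing one labelled cell type while sparing the other, by normalised counts and ratio limits, not self-fluorescent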;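 as to all read-outs here: cells exposed to compound for 72 h before imaging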;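 as to red/green cell ratio (normalised): normalised mesenchymal count divided by normalised epithelial count so high means epithelial killing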); settings: imaging cell counts, at 1 µM; for red/green cell ratio (normalised): actives lie on both sides, counts scaled to control wells, 1 = unselective
[11] = sensitizers of A549 cells to miR-34 induction, primary screen, imaging, A549 dox-inducible miR-34, nuclei and caspase counts (AID 1347080;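 active = compounds whose cell count with miR-34 switched on is under 0.7 times the count with it off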); settings: A549 miR-34 inducible, Hoechst nuclei count, 48 h
[12] = survival rescue of mitochondrial mutant cells in low glucose, primary screen, MELAS cybrids, Rieske KO mouse fibroblasts, CellTiter-Glo (AID 1508586;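 active = mean z-score across replicates of 1.96 or higher in either the MELAS or the Rieske mutant cell line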;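 also: z relative to plate mean and SD of compound and empty wells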)
F380Y = assay: modulators of BK channel variants, profiling panel, selectivity assay, cell-based, U2OS BacMam, thallium flux, beta subunits (AID 1259406); settings: at 30 µM;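 also: initial slope of Thallos dye fluorescence rise after thallium is added; log ratio against the mean of 0.3% DMSO vehicle wells on the same plate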
F380Y/beta1 = assay: as above; settings: at 30 µM
F380Y/beta2Delta = assay: as above; settings: at 30 µM
F380Y/beta4 = assay: as above; settings: at 30 µM
[13] = target: Calcium-activated potassium channel subunit alpha-1 (Homo sapiens) + Leucine-rich repeat-containing protein 26 (Homo sapiens) (UniProt Q12791+Q2I0M4); assay: as above; settings: F380Y/Slo1WT/gamma1, at 30 µM
Chain of Calcium-activated potassium channel subunit alpha-1 (Homo sapiens) + Leucine-rich repeat-containing protein 26 (Homo sapiens) (Q2I0M4 whole entry, looked up, one chain of several): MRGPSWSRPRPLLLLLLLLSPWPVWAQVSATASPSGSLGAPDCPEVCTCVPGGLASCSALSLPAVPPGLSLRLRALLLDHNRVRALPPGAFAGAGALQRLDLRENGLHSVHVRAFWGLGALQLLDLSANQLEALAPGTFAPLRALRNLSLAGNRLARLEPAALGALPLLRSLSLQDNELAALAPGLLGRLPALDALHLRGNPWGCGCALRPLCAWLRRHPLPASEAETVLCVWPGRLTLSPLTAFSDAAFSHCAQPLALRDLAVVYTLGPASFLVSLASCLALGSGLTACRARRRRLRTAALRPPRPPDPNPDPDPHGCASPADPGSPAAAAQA

R275C = assay: as above; settings: at 30 µM
R275C/beta1 = assay: as above; settings: at 30 µM
[14] = measured here: epithelial PC-3E GFP cell survival
[15] = measured here: mesenchymal TEM4-18 mCherry cell survival
[16] = stronger effect = lower value, cell number ratio, induced over uninduced
[17] = measured here: relative caspase fold change +Dox/-Dox
[18] = measured here: total cells with miR-34 induction, stronger effect = lower value
[19] = measured here: total cells without miR-34 induction
[20] = MELAS cybrid survival, CellTiter-Glo 48 h, stronger effect = higher value
[21] = Rieske KO mouse fibroblast survival, CellTiter-Glo 72 h

SMILES: CN(C)CCc1c[nH]c2ccc(C[C@H]3COC(=O)N3)cc12
- nuclear beta-catenin stimulation ([1]; at 10 µM): 0.3% (inactive)
- nuclear beta-catenin stimulation ([1]; stimulation, at 2 µM): 1.8%
- insulin secretion stimulation [2]: 1.2% (inactive)
- viability decrease [3]: 14.8% (inactive)
- tube area decrease [4]: -1.1% (inactive)
- GLP1 secretion stimulation [5]: -0.5% (inactive)
- inhibition of viability [6]: 13.1% (inactive)
- viability decrease (inhibition) [7]: 26.5% (inactive)
- viability decrease (inhibition) [8]: 24.6% (inactive)
- inhibition [9]: 8.76% (inactive)
- red/green cell ratio (normalised) [10]: 0.98 (inactive)
- normalised cell number [10, 14]: 1.02
- normalised cell number [10, 15]: 1
- fold change [11, 16]: 0.877 (inactive)
- fold change [11, 17]: 1.39
- cell count [11, 18]: 11600
- cell count [11, 19]: 13300
- z-score [12, 20]: 0.816 (inactive)
- z-score [12, 21]: -0.25
- log fold change Tl+ flux (F380Y): 0.0506 (inactive)
- log fold change Tl+ flux (F380Y/beta1): 0.00826 (inactive)
- log fold change Tl+ flux (F380Y/beta2Delta): -0.0158 (inactive)
- log fold change Tl+ flux (F380Y/beta4): 0.0115 (inactive)
- log fold change Tl+ flux [13]: 0.0131 (inactive)
- log fold change Tl+ flux (R275C): -0.02 (inactive)
- log fold change Tl+ flux (R275C/beta1): 0.0275 (inactive)

SMILES: NS(=O)(=O)c1cc2c(cc1C(F)(F)F)NC(Cc1ccccc1)NS2(=O)=O (stereo not drawn)
- nuclear beta-catenin stimulation ([1]; at 10 µM): 0.1% (inactive)
- nuclear beta-catenin stimulation ([1]; stimulation, at 2 µM): 1.7%
- insulin secretion stimulation [2]: 0.8% (inactive)
- viability decrease [3]: -5.2% (inactive)
- tube area decrease [4]: -25.6% (inactive)
- GLP1 secretion stimulation [5]: 1.6% (inactive)
- inhibition of viability [6]: -9.63% (inactive)
- viability decrease (inhibition) [7]: 18.1% (inactive)
- viability decrease (inhibition) [8]: -18.1% (inactive)
- inhibition [9]: -18.8% (inactive)
- red/green cell ratio (normalised) [10]: 1.09 (inactive)
- normalised cell number [10, 14]: 1.12
- normalised cell number [10, 15]: 1.22
- fold change [11, 16]: 0.994 (inactive) and 0.853 (inactive) and 0.857 (inactive)
- fold change [11, 17]: 3.31 and 1.41 and 3.71
- cell count [11, 18]: 10000 and 8170 and 11600
- cell count [11, 19]: 10100 and 9580 and 13500
- z-score [12, 20]: 0.478 (inactive)
- z-score [12, 21]: -0.203
- log fold change Tl+ flux (F380Y): 0.0508 (inactive)
- log fold change Tl+ flux (F380Y/beta1): -0.0798 (inactive)
- log fold change Tl+ flux (F380Y/beta2Delta): 0.0485 (inactive)
- log fold change Tl+ flux (F380Y/beta4): 0.0179 (inactive)
- log fold change Tl+ flux [13]: -0.0118 (inactive)
- log fold change Tl+ flux (R275C): 0.0405 (inactive)
- log fold change Tl+ flux (R275C/beta1): 0.0248 (inactive)

SMILES: COc1ccc(OC)c(C(O)CNC(=O)CN)c1 (stereo not drawn)
- nuclear beta-catenin stimulation ([1]; at 10 µM): 3.8% (inactive)
- nuclear beta-catenin stimulation ([1]; stimulation, at 2 µM): 4.9%
- insulin secretion stimulation [2]: 2.7% (inactive)
- viability decrease [3]: 17.9% (inactive)
- tube area decrease [4]: -15.2% (inactive)
- GLP1 secretion stimulation [5]: 0.7% (inactive)
- inhibition of viability [6]: -0.9% (inactive)
- viability decrease (inhibition) [7]: -26.4% (inactive)
- viability decrease (inhibition) [8]: 0.7% (inactive)
- inhibition [9]: -19.4% (inactive)
- red/green cell ratio (normalised) [10]: 1.18 (inactive)
- normalised cell number [10, 14]: 1.01
- normalised cell number [10, 15]: 1.2
- fold change [11, 16]: 0.924 (inactive) and 0.912 (inactive) and 0.855 (inactive)
- fold change [11, 17]: 2.18 and 0.75 and 3.91
- cell count [11, 18]: 9350 and 8590 and 11100
- cell count [11, 19]: 10100 and 9420 and 12900
- z-score [12, 20]: 0.0363 (inactive)
- z-score [12, 21]: -0.177
- log fold change Tl+ flux (F380Y): -0.028 (inactive)
- log fold change Tl+ flux (F380Y/beta1): 0.0228 (inactive)
- log fold change Tl+ flux (F380Y/beta2Delta): -0.0267 (inactive)
- log fold change Tl+ flux (F380Y/beta4): 0.0115 (inactive)
- log fold change Tl+ flux [13]: 0.0303 (inactive)
- log fold change Tl+ flux (R275C): -0.0312 (inactive)
- log fold change Tl+ flux (R275C/beta1): -0.0304 (inactive)

From PubChem BioAssay
